Results filed as inconclusive are left out. Active and inactive are the calls of the source. The call rests on the fitted dose curve; in most records, active means well fitted curve in the direction sought with a large enough effect; inconclusive means small, poorly fitted or top-dose-only effect, or another doubt; inactive means no such curve, though single readings can be large; an effect the other way counts as inactive or inconclusive.
What was measured:
[1] = target: Rap guanine nucleotide exchange factor 3 (Homo sapiens) (UniProt O95398); experiment: Confirmatory qHTS for agonist of cAMP-regulated guanine nucleotide exchange factor 3 (EPAC1) (AID 1645881);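 further: EPAC1 catalysed release of BODIPY-GDP from Rap1B seen as fluorescence loss; 100% = effect of cAMP agonist control; nearly all actives have a fitted effect of over 75% in size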
Rap guanine nucleotide exchange factor 3 (Homo sapiens), sequence (O95398 whole entry, looked up): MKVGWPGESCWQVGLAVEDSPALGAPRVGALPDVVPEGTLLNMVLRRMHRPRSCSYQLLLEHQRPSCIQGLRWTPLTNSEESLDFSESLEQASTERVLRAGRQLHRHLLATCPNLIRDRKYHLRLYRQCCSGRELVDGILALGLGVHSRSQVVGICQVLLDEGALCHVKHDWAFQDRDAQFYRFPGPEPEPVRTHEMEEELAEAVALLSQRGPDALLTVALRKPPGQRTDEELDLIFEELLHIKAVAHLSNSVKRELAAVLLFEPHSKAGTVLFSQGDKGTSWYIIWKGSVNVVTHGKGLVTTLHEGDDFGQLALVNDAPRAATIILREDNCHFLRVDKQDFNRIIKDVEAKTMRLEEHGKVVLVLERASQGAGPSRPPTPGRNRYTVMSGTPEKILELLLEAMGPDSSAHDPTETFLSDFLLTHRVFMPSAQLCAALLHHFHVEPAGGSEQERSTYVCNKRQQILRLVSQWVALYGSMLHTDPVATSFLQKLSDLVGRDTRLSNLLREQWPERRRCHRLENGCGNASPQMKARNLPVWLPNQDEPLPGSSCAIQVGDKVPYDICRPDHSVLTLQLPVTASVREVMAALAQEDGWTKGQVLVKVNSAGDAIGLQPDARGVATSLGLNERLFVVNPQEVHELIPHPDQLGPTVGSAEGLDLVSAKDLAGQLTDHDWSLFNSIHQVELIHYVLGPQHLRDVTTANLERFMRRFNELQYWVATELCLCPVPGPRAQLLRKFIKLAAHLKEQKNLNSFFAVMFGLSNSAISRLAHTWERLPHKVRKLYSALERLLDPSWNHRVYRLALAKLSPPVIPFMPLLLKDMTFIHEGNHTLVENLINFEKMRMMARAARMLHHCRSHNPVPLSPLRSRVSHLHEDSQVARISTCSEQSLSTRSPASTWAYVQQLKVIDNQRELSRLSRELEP

[2] = target: Rap guanine nucleotide exchange factor 4 (Homo sapiens) (UniProt Q8WZA2); experiment: Confirmatory qHTS for agonist of cAMP-regulated guanine nucleotide exchange factor 4 (EPAC2) (AID 1645884);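 further: nucleotide exchange releases bodipy-GDP from Rap1 and this lowers its fluorescence; on the % scale 0 is the no-effect control and ±100 the full control effect; nearly all actives have a fitted effect of over 65% in size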
Rap guanine nucleotide exchange factor 4 (Homo sapiens), sequence (Q8WZA2 whole entry, looked up): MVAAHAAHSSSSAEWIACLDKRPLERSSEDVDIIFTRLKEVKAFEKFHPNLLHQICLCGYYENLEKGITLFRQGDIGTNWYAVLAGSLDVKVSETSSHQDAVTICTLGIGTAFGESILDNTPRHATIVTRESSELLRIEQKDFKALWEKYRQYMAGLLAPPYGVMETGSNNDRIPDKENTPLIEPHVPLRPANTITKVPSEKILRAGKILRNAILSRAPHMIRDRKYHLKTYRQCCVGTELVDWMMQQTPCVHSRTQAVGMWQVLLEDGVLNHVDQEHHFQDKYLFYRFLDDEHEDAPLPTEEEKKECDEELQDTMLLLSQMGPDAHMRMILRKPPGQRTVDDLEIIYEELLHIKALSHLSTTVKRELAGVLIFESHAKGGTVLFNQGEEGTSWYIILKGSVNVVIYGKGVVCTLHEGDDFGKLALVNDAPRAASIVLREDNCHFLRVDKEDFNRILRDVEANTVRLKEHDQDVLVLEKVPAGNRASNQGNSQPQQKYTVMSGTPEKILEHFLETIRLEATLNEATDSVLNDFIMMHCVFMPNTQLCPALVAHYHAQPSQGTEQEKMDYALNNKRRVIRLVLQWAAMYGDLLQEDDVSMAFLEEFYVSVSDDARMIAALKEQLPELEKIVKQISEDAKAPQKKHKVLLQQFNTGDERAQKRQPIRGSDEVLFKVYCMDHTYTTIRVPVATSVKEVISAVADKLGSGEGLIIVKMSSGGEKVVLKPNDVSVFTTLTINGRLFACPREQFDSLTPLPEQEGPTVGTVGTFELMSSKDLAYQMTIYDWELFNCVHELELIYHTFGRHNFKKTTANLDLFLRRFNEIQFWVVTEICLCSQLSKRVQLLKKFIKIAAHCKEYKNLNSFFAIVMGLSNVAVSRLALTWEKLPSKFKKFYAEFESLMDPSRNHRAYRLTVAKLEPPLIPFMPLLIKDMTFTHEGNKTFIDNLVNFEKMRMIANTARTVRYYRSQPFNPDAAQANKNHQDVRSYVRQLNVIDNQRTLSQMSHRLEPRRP

[3] = target: Rap guanine nucleotide exchange factor 3 (Homo sapiens) (UniProt O95398); experiment: Counterscreen qHTS for antagonist of cAMP-regulated guanine nucleotide exchange factor 3 (EPAC1) (AID 1645888);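 further: fluorescence loss as bound BODIPY-GDP is released from Rap1B; % of control where 0% means no effect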
Procedure, shortened: (§1)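 Rap1B-BODIPY-GDP 250 nM + GDP 50 uM; cpds 7-pt, final 9.74 nM–152 uM (activator mode) or from 7.32 nM upwards (inhibitor mode); RT; FI 480/540 nm at 5 and 30 min, then ± cAMP, reread.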

[4] = target: Rap guanine nucleotide exchange factor 3 (Homo sapiens) (UniProt O95398); experiment: Counterscreen qHTS for agonist of cAMP-regulated guanine nucleotide exchange factor 3 (EPAC1) (AID 1645889); further: % of control where 0% means no effect; nearly all actives have a fitted effect of over 40% in size
Procedure, shortened: as §1

C=C1CC2C(=O)N(Cc3cc(OC)ccc3OC)C(C(=O)OCC)(C(=O)OCC)C1N2C(=O)OC(C)(C)C (stereo not drawn)
inactive: Potency [1] | Potency [2] | Potency [3] | Potency [4]

CCOC(=O)Cn1nc(C)c(NC(=O)COc2ccccc2[N+](=O)[O-])c1C
inactive: Potency [1] | activation [2] 1.83% [at 17.1 µM, percent relative to cAMP agonist control] | activity change, negative = inhibition [3] -12.5% [at 30.8 µM] | activation [4] 2.17% [at 30.8 µM]

O=C(CSc1nnc(-c2ccco2)c(-c2ccco2)n1)c1ccccc1
inactive: Potency [1] | Potency [2] | Potency [3] | Potency [4]

CN(CC(=O)Nc1ccc(F)cc1)C(=O)COc1ccc(C(=O)c2ccccc2)cc1
inactive: Potency [1] | Potency [2] | Potency [3] | Potency [4]

Cc1cc(Br)c2c(c1)[C@](O)(c1cn(C)c3ccccc13)C(=O)N2C
inactive: Potency [1] | activation [2] 1.9% [at 17.1 µM, percent relative to cAMP agonist control] | activity change, negative = inhibition [3] -15.6% [at 30.8 µM] | activation [4] 24.7% [at 30.8 µM]

CCOc1ccc(C(=O)CCN2CCCCCC2)cc1
inactive: Potency [1] | Potency [2] | Potency [4]
